Screening data from PubChem BioAssay.
hcDAF-12 act – H. contortus DAF-12 nuclear receptor activators, primary screen, cell-based, luminescence, HEK293, lit1-tk-luc reporter; HEK293 hcDAF-12 lit1-tk-luc reporter; 0% DMSO, 100% Δ7-dafachronic acid; activation, % at 6.8 µM; actives 1.4% (n = 370,000); AID 652067, 2013;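 active means activation above the mean of all tested compounds plus 3 SD, cut at about 5.5% in these data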;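 further: 100% = response to 3 µM Δ7-dafachronic acid high control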
ssDAF12 agonist – S. stercoralis DAF-12 nuclear receptor activators, primary screen, cell-based, luminescence, HEK293, GRIP1 co-expression, lit1-tk-luc; Nuclear hormone receptor DAF-12 (Strongyloides stercoralis); HEK293 ssDAF-12/GRIP1 lit1-tk-luc reporter; % of 3 µM dafachronic acid response; activation, % at 6.8 µM; actives 1% (n = 370,000); AID 652126, 2013;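 active means activation above the mean over all tested compounds plus 3 SD, cut at about 0.9% in these data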;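 further: 0% = DMSO-only wells and 100% = 3 µM delta7-dafachronic acid wells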
DAX1 inh-1 – DAX1 (NR0B1) inhibitors, primary screen, cell-based, HEK293, Gal4-DAX1, luciferase luminescence. Nuclear receptor subfamily 0 group B member 1 (Homo sapiens), P51843. HEK293 Gal4-DAX1 luciferase reporter. inhibition, % at 6.75 µM. actives 0.99% (n = 340,000). AID 504766, 2011;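 active means inhibition above the mean over all tested compounds plus 3 SD, cut at about 4.2% in these data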;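 further: 0% = DAX1-transfected cells with DMSO and 100% = empty-vector control cells with DMSO; inhibition shows as a rise in luminescence from relieved DAX1 repression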
Target sequence (P51843 207-470 limits assumed): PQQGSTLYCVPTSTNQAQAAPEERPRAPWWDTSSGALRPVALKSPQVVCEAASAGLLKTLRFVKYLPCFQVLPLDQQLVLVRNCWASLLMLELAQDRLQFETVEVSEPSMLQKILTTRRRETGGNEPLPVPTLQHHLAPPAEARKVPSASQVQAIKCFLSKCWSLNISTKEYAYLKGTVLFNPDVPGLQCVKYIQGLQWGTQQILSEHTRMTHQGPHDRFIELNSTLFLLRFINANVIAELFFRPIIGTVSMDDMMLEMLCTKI
PolyA inh – polyadenylation inhibitors in yeast reporter cells, primary screen, luminescence, S. cerevisiae. S. cerevisiae SKY197-pL101 polyadenylation reporter, beta-gal luminescence; efflux-impaired pdr1/pdr3 knockout yeast; score 100 = 6 SD above DMSO. activity score, % at 12 µM. actives 0.02% (n = 300,000). AID 1875, 2009;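 active means lowest replicate activity score at least 50, where 100 means six control SD above control mean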;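 further: yeast exposed to compound for 9 h at 30 °C; higher score means more reporter readthrough which indicates perturbed polyadenylation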
hgDAF-12 ag – H. glycines DAF-12 receptor agonists, primary screen, cell-based, luminescence, HEK293, GAL4 fusion, UAS-luciferase; actives 1.8% (n = 370,000); activation, % at 6.8 µM; AID 687014, 2013; HEK293 GAL4-hgDAF12 UAS-luciferase reporter, agonist luminescence; normalized to butyrate control;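 active means activation above a cutoff set at the mean of all screened compounds plus 3 SD, cut at about 10% in these data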;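 further: 0% = DMSO wells and 100% = sodium butyrate wells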
DAX1 inh-2 – DAX1 (NR0B1) inhibitors on StAR promoter, primary screen, cell-based, luminescence, SF-1 (NR5A1), full-length DAX-1. AID 652010, 2013. HEK293T StAR-luciferase reporter, SF-1/DAX-1 repression relief. inhibition, % at 6.8 µM. actives 1.1% (n = 370,000);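 active means inhibition above the mean over all tested compounds plus 3 SD, cut at about 3.6% in these data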;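 further: 0% = DAX-1 cells with DMSO and 100% = cells lacking DAX-1 with DMSO; higher inhibition means more luminescence from relief of DAX-1 repression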
Starred values were filed as active, the others as inactive; ? = inconclusive; . = no result given. A selection: hits, their analogues and other compounds. The true share with any hit is near 4.1%.

SMILES	hcDAF-12 act	ssDAF12 agonist	DAX1 inh-1	PolyA inh	hgDAF-12 ag	DAX1 inh-2
CCOc1ccccc1C(=O)Nc1ccccc1-c1ccccc1	5.7*	-1.2	0.5	-22.8	-1.1	0.1
COC(=O)C1C(=O)c2c([nH]c(C(=O)OC3CCCC3)c2C)CC1C (stereo not drawn)	6.0*	0.1	2.1	-4.8	8.9	3.3
Cn1c(=O)c(=O)n(C)c2cc(S(=O)(=O)N3CCN(Cc4ccc(F)cc4)CC3)ccc21	-0.9	-0.3	.	.	0.8	-0.2
Cc1cc(NC(=O)CSc2n[nH]c(N)n2)no1	0.1	-0.7	-0.1	-5.0	-0.2	4.3*
COc1ccc2no[n+]([O-])c2c1	.	.	.	72.6*	.	.
COCC(=O)Nc1ccc(S(=O)(=O)Nc2nccs2)cc1	0.7	-1.3	4.4*	10.4	-0.4	-0.1
CCOc1cc(N2CCOCC2)c(OCC)cc1NC(=O)c1ccccc1C	-0.8	-2.7	0.0	-7.5	1.7	-0.6
O=C(COc1ccccc1Cl)NC(=S)N1CCc2ccccc21	5.9*	-1.2	-0.2	-33.9	2.0	1.0
O=C(Nc1ccc(-c2nc3cc(Cl)ccc3o2)cc1)C1CCCO1 (stereo not drawn)	0.8	-0.6	4.2	-6.2	12.0*	2.2
O=C(Nc1ccccc1O)c1cc2cc(Br)ccc2oc1=O	2.4	1.1*	2.5	13.6	7.1	0.0
COc1cc(C)ccc1OCc1cc(C(=O)N(C)CCCN2CCOCC2)no1	5.0	1.8*	1.8	6.8	10.5*	0.6
O=C(NC1CCCCC1)c1cc2nc3c(c(C(F)(F)F)n2n1)CCCC3	0.0	-0.6	0.0	-7.3	3.3	1.4
O=C(NN=Cc1ccco1)c1cccnc1	-1.2	-1.0	.	.	-1.0	0.5
Cc1nn(-c2ccccc2)c2c1C(c1ccc(F)cc1F)C(C#N)=C(N)O2 (stereo not drawn)	-0.1	-1.1	0.0	6.3	-1.6	-0.5
NC(=O)c1ccccc1NC(=O)CN1CCOCC1	-1.2	-1.2	4.3*	-8.8	1.0	-0.2
C/C=C(/CCC1NCCc2c1[nH]c1ccccc21)[Si](C)(C)C (stereo not drawn)	3.9	1.3*	0.0	.	2.9	-0.2
CC#CCc1cc2ccccc2c(=O)o1	-0.2	-0.8	4.6*	6.6	2.7	1.4
C=CCOc1cccc(C2C(C(=O)c3ccco3)=C(O)C(=O)N2CCN(CC)CC)c1 (stereo not drawn)	-0.8	-1.4	4.7*	-10.4	3.8	-0.1
Clc1ccc(-n2nnnc2-c2cnc3ccc(Cl)cc3c2-c2ccccc2)cc1	-0.7	-1.1	6.2*	10.4	0.6	0.1
Cc1occc1-c1nnc(SCCNCCO)o1	2.5	-1.8	0.0	18.8	12.6*	-0.2
C=CCN1[C@@H](C)[C@H](c2ccccc2)Oc2cccc(NCCc3ccccc3)c2S1(=O)=O	-0.6	0.6	.	.	0.2	3.2
COc1ccc2nc(-n3c(O)c(C4=c5ccccc5=NC4=O)[nH]c3=S)sc2c1	1.1	0.4	-1.7	-0.7	1.6	0.5
Cc1nc2nc(-c3cccnc3)nn2c(C)c1Cl	0.6	-0.3	1.0	6.2	3.3	0.9
CN1CCN(C(=O)c2cc(Cl)ccc2Cl)CC1	-1.5	-1.2	0.6	-5.5	-0.7	0.2
Cc1noc(C)c1NC(=O)Nc1ccc2c(c1)C(=O)N([C@@H](C)CO)C[C@@H](C)[C@H](CN(C)S(=O)(=O)c1ccc(F)cc1)OCCCC[C@H](C)O2	1.3	-1.2	.	.	1.5	.
SMILES	hcDAF-12 act	ssDAF12 agonist	DAX1 inh-1	PolyA inh	hgDAF-12 ag	DAX1 inh-2
CCCc1nc2ccc(Br)cn2c1Cc1ccccc1	-1.0	-1.0	.	.	0.5	-0.3
CO/N=C(\CCC(=O)O)c1cccs1	-1.1	-1.5	1.0	-1.1	11.4*	0.7
COc1ccc(OCc2cc(-c3ccc(Cl)cc3)no2)cc1	-0.6	-0.3	0.7	0.6	0.7	0.2
CCCCc1c(-c2ccccc2OC)ncn1Cc1ccc(OC)cc1	-0.8	-1.2	.	.	-2.9	-0.1
CCc1cc(CNC(=O)CCc2nnc(CCCc3ccccc3)o2)on1	2.8	-0.6	3.4	?	13.0*	1.1
COc1cccc(C(=O)NCCn2ccc3ccccc32)c1	5.1	-0.7	2.4	-0.3	12.1*	3.6
CCOC(=O)[C@@]12CCC3=C1N(CCC3)C(=O)[C@H](CC(=O)NCCCN1CCCC1=O)C2	-1.0	-0.6	.	.	0.8	-0.6
CCCCNC(=O)N(C)c1nc2ccccc2s1	5.8*	-0.7	-0.4	-0.9	8.6	3.5
COCCNC(=O)C1(C)CCCN(C(=O)c2ccc(C(F)(F)F)cc2)C1 (stereo not drawn)	0.8	-0.7	.	.	-0.8	-0.1
CC1=C(C(N)=O)C(c2cccs2)n2ncnc2N1 (stereo not drawn)	-0.9	-1.2	3.6	-5.8	0.9	0.1
O=C(Cc1ccc([N+](=O)[O-])cc1)c1ccccc1	0.8	-1.1	0.4	.	5.3	-0.9
Oc1ccc(-c2nnc(SCC3CCCCC3)o2)cc1	0.6	-0.5	0.8	-7.0	10.6*	3.4
COc1ccc2c(C)cc(SCC(=O)c3ccc4c(c3)OCO4)nc2c1	4.1	3.4*	-0.9	-14.1	4.7	-0.3
COc1ccc(C(=O)N2CCCCC2c2cc(C(=O)NCc3ccccc3)no2)cc1 (stereo not drawn)	0.9	-1.4	.	.	-1.0	-0.5
O=c1cc(-c2ccc3c(c2)OCCO3)oc2ccc(Cl)cc12	0.5	0.6	1.7	-16.0	12.2*	1.7
COc1cccc(C(=O)NC(=S)Nc2ccc(N3CCCC3)cc2)c1	0.9	-1.4	1.2	-22.8	3.0	-1.3
CC1(C)C=Cc2c(ccc3c2OC[C@H](c2ccc(O)cc2O)C3)O1	0.9	-0.6	2.0	.	3.2	-0.2
Cc1cccc(C)c1NC(=O)c1cnccn1	-2.0	1.0*	0.5	7.4	-1.1	0.3
